Active and inactive are the calls of the source.
Tested on: XIP peptide (Xip251-270) binding
Assay: small-molecule binders of XIP peptide, primary screen, biochemical, small-molecule microarray, fluorescence 635/667 nm, 0.1 µg/mL protein (AID 1182)
Details: fluorescent protein binding, 635 nm, higher = more signal, called active from +8 up or from −8 down

Structure (SMILES) | composite z-score
C#CCCCON=C1[C@H]2CCn3c(=O)n(C)c(=O)n3[C@H]2[C@H](O)[C@@H]2O[C@H]12 | -0.158 (inactive)
CC(C)=CCCC(C)=CCON=C1C[C@@H](O)[C@@H](O)[C@@H]2[C@@H]3C(=O)N(C(C)(C)C)C(=O)[C@@H]3CC[C@H]12 | -0.007 (inactive)
CO[C@H]1COC(=O)CC=C[C@@H](C)[C@H](OC)COC(=O)[C@@H]2CCCN2C(=O)CC=C[C@@H]1C | 0.832 (inactive)
CCOC(=O)NN=C1C[C@@H](O)[C@@H](O)[C@@H]2[C@@H]3C(=O)N(c4cccc(Oc5ccccc5)c4)C(=O)[C@@H]3CC[C@H]12 | 0.389 (inactive)
O=C1[C@H]2[C@H]3[C@H](O)[C@H](O)CC(=NOCc4ccccc4)[C@@H]3CC[C@H]2C(=O)N1c1ccc(F)cc1F | -0.228 (inactive)
Cn1c(=O)n2n(c1=O)[C@H]1[C@H](O)[C@@H]3O[C@@H]3C(=O)[C@H]1CC2 | 0.151 (inactive)
CCCNC(=O)OC[C@H]1O[C@H](c2ccccc2)C=C[C@@H]1Oc1ccc(OC)cc1 | -0.174 (inactive)
CC(C)CCN1CCc2nc(COc3ccccc3)c3c(c2C1)CO[C@@H](C)C3 | 0.0821 (inactive)

Tested on: XIP peptide (Xip251-270)
Assay: small-molecule binders of XIP peptide, primary screen, biochemical, small-molecule microarray, fluorescence 635/667 nm, 0.5 µg/mL protein (AID 1183)
Details: small-molecule microarray binding, fluorescence 635 nm; higher = more signal

Structure (SMILES) | composite z-score
CO[C@@H]1COC(=O)[C@@H](C)COC(=O)[C@@H](C)NC(=O)CC=C[C@@H]1C | 0.304
CCOC(=O)[C@H](CC(C)C)NC(=O)CCC1CC(OC(=O)NCc2cccc3ccccc23)CC2(CCCC(COC(=O)NCCc3ccc(Cl)cc3)O2)O1 (some centres undefined) | 0.111
COc1ccc(O[C@@H]2[C@H](O)CO[C@@H]2C=Cc2ccccc2)cc1 | 0.592
O=C1C2=CC[C@H]3C(=O)N(c4cccc(Oc5ccccc5)c4)C(=O)[C@H]3[C@H]2[C@H](O)[C@@H]2O[C@H]12 | 0.182
O=C1C=C[C@@H](O)[C@@H]2[C@@H]3C(=O)N(C[C@@H]4CCCO4)C(=O)[C@@H]3CC[C@@H]12 | 0.119
CO[C@H]1COC(=O)[C@H](C)NC(=O)CC=C[C@@H](C)[C@H](OC)COC(=O)[C@@H](OCc2ccccc2)C=C[C@@H]1C | -0.54
CCOC(=O)[C@H](CC(C)C)NC(=O)CCC1CC(OC(=O)NCCc2ccc(F)cc2)CC2(CCCC(COC(=O)NCCc3ccc(Cl)cc3)O2)O1 (some centres undefined) | 0.571
CCN1C(=O)[C@@H]2[C@H]3C(=CC[C@@H]2C1=O)C1(OCCCO1)[C@H]1O[C@H]1[C@H]3O | 0.689
CCOC(=O)[C@H](CC(C)C)NC(=O)CCC1CC(OC(=O)NCc2cccc3ccccc23)CC2(CCCC(COC(=O)NCCOc3ccccc3)O2)O1 (some centres undefined) | 0.471
COC(=O)CC=C[C@@H](C)[C@@H](C=NO[C@@H]1O[C@H](COC(C)=O)[C@@H](OC(C)=O)[C@H](OC(C)=O)[C@H]1OC(C)=O)OC | -0.17
CCOC(=O)NN=C1C[C@@H](O)[C@@H](O)[C@@H]2[C@@H]3C(=O)N(Cc4ccccc4)C(=O)[C@@H]3CC[C@H]12 | 0.0213
Cc1cc2c(nc1C)CCCN2CC(O)CN1CCCc2nc(C)c(C)cc21 | -0.134
COc1ccc(COC(=O)NN=C2C[C@@H](O)[C@@H](O)[C@@H]3[C@@H]4C(=O)N(C5CCCCC5)C(=O)[C@@H]4CC[C@H]23)cc1 | -1.02
COC(=O)CC=C[C@@H](C)[C@@H](C=NOCC[C@@H]1C=C[C@H](OC(C)=O)[C@@H](COC(C)=O)O1)NS(=O)(=O)c1ccc(C)cc1 | 0.303
CO[C@@H]1C=CCC(=O)N2CCC[C@H]2C(=O)OC[C@@H](C)C(=O)OC[C@H]1C | 0.826
C=CC[C@@H]1C=C[C@H](ON=C(C)CCC(=O)OC[C@H]2O[C@H](C#Cc3ccccc3)C=C[C@@H]2Oc2ccc(C)cc2)[C@@H](CO)O1 | 0.437
CC(CCC(=O)OC[C@H]1O[C@H](C#Cc2ccccc2)C=C[C@@H]1Oc1ccc(C)cc1)=NO[C@H](C)c1cn([C@H](CO)Cc2ccccc2)nn1 | 0.662
CON=CC[C@@H]1C=C[C@H](OC(C)=O)[C@@H](COC(C)=O)O1 | 0.763

Structure (SMILES) | composite z-score
CO[C@@H]1COC(=O)CC=C[C@@H](C)[C@@H]2C=C[C@H](O)[C@@H](COC(=O)CC=C[C@H]1C)O2 | 0.853
CCCCC#C[C@@H]1C=C[C@H](OC(C)=O)[C@@H](COC(C)=O)O1 | 0.641
C#CCCCON=C1C[C@@H](O)[C@@H](O)[C@@H]2[C@@H]3C(=O)N(c4cccc(Oc5ccccc5)c4)C(=O)[C@@H]3CC[C@H]12 | 0.507
Cn1c(=O)n2n(c1=O)[C@H]1[C@H](O)[C@@H]3O[C@@H]3C(=NOCc3ccccc3)[C@H]1CC2 | 0.382
CCOC(=O)C1=NO[C@]2(C=C(Br)C3(OCCCO3)[C@H]3O[C@H]32)C1 | 0.857
CCN1C(=O)[C@H]2[C@H]3[C@H](O)[C@H](O)CC(=NOC[C@H]4O[C@H](c5ccccc5)C=C[C@@H]4Oc4ccc(OC)cc4)[C@@H]3CC[C@H]2C1=O | 0.704
Cc1ccc(S(=O)(=O)NC(CCc2ccccc2)CC(=O)C(C)(C)C)cc1 (centres undefined) | -0.113
O=C1CCCC=C1C(O)CCCCBr (centres undefined) | -0.165
C[C@@H](c1ccccc1)N1C(=O)[C@H]2[C@H]3[C@H](O)[C@H](O)CC(=NO[C@@H]4O[C@H](CO)[C@@H](O)[C@H](O)[C@H]4O)[C@@H]3CC[C@H]2C1=O | 0.438
C#CCCCON=C1C[C@@H](O)[C@@H](O)[C@@H]2[C@@H]3C(=O)N(c4ccc(F)cc4F)C(=O)[C@@H]3CC[C@H]12 | 0.683
C#CCCCON=C1[C@H]2CCn3c(=O)n(C)c(=O)n3[C@H]2[C@H](O)[C@@H]2O[C@H]12 | 0.442
CC(C)=CCCC(C)=CCON=C1C[C@@H](O)[C@@H](O)[C@@H]2[C@@H]3C(=O)N(C(C)(C)C)C(=O)[C@@H]3CC[C@H]12 | 0.427
CO[C@H]1COC(=O)CC=C[C@@H](C)[C@H](OC)COC(=O)[C@@H]2CCCN2C(=O)CC=C[C@@H]1C | 0.678
CCOC(=O)NN=C1C[C@@H](O)[C@@H](O)[C@@H]2[C@@H]3C(=O)N(c4cccc(Oc5ccccc5)c4)C(=O)[C@@H]3CC[C@H]12 | 0.0776
O=C1[C@H]2[C@H]3[C@H](O)[C@H](O)CC(=NOCc4ccccc4)[C@@H]3CC[C@H]2C(=O)N1c1ccc(F)cc1F | 0.0159
Cn1c(=O)n2n(c1=O)[C@H]1[C@H](O)[C@@H]3O[C@@H]3C(=O)[C@H]1CC2 | 0.186
CCCNC(=O)OC[C@H]1O[C@H](c2ccccc2)C=C[C@@H]1Oc1ccc(OC)cc1 | 0.631
CC(C)CCN1CCc2nc(COc3ccccc3)c3c(c2C1)CO[C@@H](C)C3 | 0.143
